Compound activity (PubChem)
Shown are actives, neighbours in structure and some others; about 3.9% of the full set was active somewhere.
HIF act: HIF pathway transcriptional activation | U2OS HRE-luciferase reporter, luminescence; normalized: DMSO 0%, desferrioxamine 100% | activation, % at 7.5 µM (by protocol) | 0.32% of 300,000 active | AID 1910;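 active = mean activation of at least 10% of the iron chelator positive control signal, with at least half of replicates also reaching 10%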
Yeast superoxide: lowers age-related superoxide in aged yeast cells | S. cerevisiae aged cells, superoxide DHE fluorescence; hits give low values | superoxide response (% of plate mean), % at 10 µM | 0.18% of 330,000 active;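 active = superoxide response under a set limit, about three screen SD below normal, cut at about 65% in these data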;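 also: yeast aged for seven days with compound at 30 °C before DHE staining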
PLCg1 inh: blocks human PLC-gamma1 enzyme activity; P19174; 0.84% of 370,000 active; purified PLC-gamma1, fluorogenic substrate, fluorescence; inhibition, % at 12.2 µM; AID 720700; in the data active = inhibition above about 9.5%
PLC-beta3 inh: PLC-beta3 (human) inhibition, primary screen | Purified PLC-beta3, fluorogenic substrate, fluorescence | inhibition, % at 12.2 µM | 0.18% of 370,000 active | AID 720704; in the data active = inhibition above about 11%
AHR act: activators of human aryl hydrocarbon receptor; AHR-responsive luciferase reporter cells, luminescence; P35869; AID 2796; 2.5% of 320,000 active; activation, % at 5 µM; in the data active = activation above about 47%
sPLA2-III inh: Blocks human group III sPLA2 activity; QFRET BODIPY PC-A2 liposome hydrolysis, fluorescence; inhibition, % at 12.2 µM; 0.56% of 370,000 active; AID 743126;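 active = inhibition above mean plus 3 SD of compounds lying within the high and low control bounds, cut at about 19% in these data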
Target sequence (Q9NZ20 whole entry, looked up): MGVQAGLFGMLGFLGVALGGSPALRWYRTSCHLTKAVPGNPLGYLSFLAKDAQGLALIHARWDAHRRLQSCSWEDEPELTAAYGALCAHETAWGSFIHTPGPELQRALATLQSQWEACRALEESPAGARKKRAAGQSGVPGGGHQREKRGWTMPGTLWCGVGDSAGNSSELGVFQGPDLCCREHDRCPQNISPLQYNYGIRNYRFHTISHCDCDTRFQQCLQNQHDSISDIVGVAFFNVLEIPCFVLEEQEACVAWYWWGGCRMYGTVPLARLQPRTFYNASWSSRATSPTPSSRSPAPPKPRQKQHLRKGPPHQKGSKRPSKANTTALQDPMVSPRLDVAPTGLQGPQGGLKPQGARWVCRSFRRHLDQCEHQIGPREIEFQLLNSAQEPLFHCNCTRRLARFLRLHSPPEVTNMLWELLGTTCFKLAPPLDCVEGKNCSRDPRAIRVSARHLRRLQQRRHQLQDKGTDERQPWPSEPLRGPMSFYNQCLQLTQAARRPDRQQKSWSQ
Of the large screens only hits and unclear results are named; the others gave an inactive call.

CC(C)(C)OC(=O)NCc1cc(F)ccc1/C=C/S(=O)(=O)NCc1ccc(F)cc1	none (no result: HIF act, Yeast superoxide, AHR act)
CC(=O)NC12CC3CC(C1)CC(C(=O)N(C)CC(=O)Nc1ccccc1Cl)(C3)C2	none
CC(=O)c1c(C)[nH]c(C(=O)CSc2nc3ccc(C)cc3[nH]2)c1C	AHR act 69.9
C=CCN1C(=O)[C@H](CC(=O)NCCCCc2ccccc2)[C@@]2(C(=O)OCC)CCCC=C12	none (no result: HIF act, Yeast superoxide, AHR act)
COc1ccc(Nc2cc(C)nc(N3CCOCC3)n2)cc1	none (no result: HIF act)
COc1ccccc1NC(=O)Nc1nnc(C(C)C)s1	AHR act 60
Cc1cccc(-c2nc(NCCCN3CCOCC3)c3ccccc3n2)c1	AHR act 52
CC(C)CCNC(=O)Cc1ccc(Nc2nc(=S)[nH]c3ccccc23)cc1	none
COc1ccc(S(=O)(=O)Nc2ccc(O)c3ccccc23)cc1	AHR act 61.4
O=C(N/C(=C/c1ccc(Br)cc1)c1nc2ccccc2[nH]1)c1ccco1	AHR act 67
CN(C)S(=O)(=O)NC(=O)C1=C(N2CCCC2)COC1=O	none (no result: HIF act)
Cc1cccc2c(N=O)c(O)n(CCc3ccccc3)c12	AHR act 67.2
COc1ccc(C(=O)Nc2nc3cc(OC)c(OC)cc3c(=O)[nH]2)cc1	none (no result: HIF act)
COc1ccc(-c2nnc(NC(=O)c3ccc(S(=O)(=O)N4CCCc5ccccc54)cc3)o2)cc1	none (no result: PLCg1 inh, PLC-beta3 inh, sPLA2-III inh)
O=C(Nc1cccc([N+](=O)[O-])c1)c1cnccn1	none
Cc1ccc(C(=O)N/N=C/c2cccc(OC(=O)/C=C/c3ccco3)c2)cn1	none
CCc1nc2ccccc2c2nc3ccccc3n12	AHR act 51
CCCn1c2ccc(C)cc2c2n[nH]c(=S)nc21	none
C[C@@H]1CN([C@@H](C)CO)C(=O)c2cc(-c3cccnc3)cnc2O[C@H]1CN(C)C(=O)c1cccc(F)c1	none (no result: HIF act, Yeast superoxide, AHR act)
CC(/C=C/c1ccc2c(c1)OCO2)=N/NC(=O)CNc1ccc(C)cc1	AHR act 97
O=C(CNC(=O)c1ccccn1)N/N=C/c1ccc2c(c1)OCO2	AHR act 68
COc1ccc2c(c1)Sc1ccccc1N2	none (no result: Yeast superoxide, AHR act)
O=C(NNC(=O)c1ccccc1F)c1ccc(-c2ccc(Cl)cc2)o1	AHR act 68
N#C/C(=C\c1ccc(OC(=O)c2ccc(Cl)s2)cc1)c1nc2ccccc2[nH]1	AHR act 49
O=C(CN1CCOCC1)Nc1c2c(nc3ccccc13)N(Cc1ccccc1)CC2	AHR act 55.1
O=C(Nc1ccccc1)N1CCCC(c2nc(-c3cccs3)no2)C1 (configuration not stated)	AHR act 70 (no result: PLCg1 inh, PLC-beta3 inh, sPLA2-III inh)
CCCCn1c(=N)n(CC(=O)c2ccc(Br)s2)c2ccccc21	AHR act 52
Cc1ccc(CSc2nc(N)cc(=O)[nH]2)cc1	none
Cc1ccc(-n2c(SCC(=O)Nc3ccc4c(c3)OCCO4)nnc2-c2ccccn2)cc1	none (no result: HIF act, Yeast superoxide, AHR act)
Cc1c(C(=O)Nc2nccs2)oc2ccc(F)cc12	none (no result: HIF act)
Clc1ccc2oc(-c3ccccn3)nc2c1	AHR act 61
Cc1ccc(C2NC(=O)c3c(sc(C)c3C)N2)c(O)c1 (configuration not stated)	AHR act 49
COc1ccc(C(=O)NCN2CCN(c3ccccc3)CC2)cc1OC	none (no result: HIF act)
CCc1nc2oc3ccccc3c(=O)c2c(=O)n1-c1ccc(C)cc1	AHR act 64
O=C(COC(=O)COc1ccc(Br)cc1)NCc1ccc2c(c1)OCO2	none (no result: HIF act)
CC1CCc2sc(-c3n[nH]c(=S)o3)cc2C1 (configuration not stated)	none
N/C(=N\c1nc2ccccc2o1)NC(=O)c1ccc(Cl)cc1	AHR act 68
Cc1cc(NC(=O)c2cc(-c3ccc(C)c(C)c3)nc3ccccc23)no1	AHR act 58
CN(C)c1ccc(S(=O)(=O)N2CCCCC2)cc1NC(=O)C1CSC2(C)CCC(=O)N12 (configuration not stated)	none (no result: HIF act)
CC1CCN(Cc2nnnn2CCCC(=O)NCC(C)(C)N2CCOCC2)CC1	none
C/C(=N\NC(=O)COc1ccc(C(C)(C)C)cc1)c1ccc(-n2ccnc2)cc1	AHR act 72.9
CC1=C(C(=O)N(C)C)CC(CC(=O)NCCCCc2ccccc2)C(=O)N1Cc1ccc(C(C)(C)C)cc1 (configuration not stated)	none (no result: HIF act, Yeast superoxide, AHR act)
Nc1ccccc1N=Cc1ccc(-c2cccc(Cl)c2)o1	AHR act 77.9
Nc1ncc2c(n1)-c1ccoc1CC2	none
Cc1ccc(/C=C/C(=O)Nc2ccc(S(=O)(=O)Nc3onc(C)c3C)cc2)cc1	none
O=C(N/N=C\c1cccnc1)c1ccc(Cl)cc1Cl	none (no result: PLCg1 inh, PLC-beta3 inh, sPLA2-III inh)
CC(C)C[C@@H]1COc2cc(Br)ccc2S(=O)(=O)N1Cc1cn(Cc2ccc(Cl)cc2)nn1	none (no result: HIF act, Yeast superoxide, AHR act)
O/N=C(\c1ccc(Cl)cc1)c1ncc(C(F)(F)F)cc1Cl	AHR act 79
O=C(O)c1ccc(/C=N/Nc2nc3ccccc3[nH]2)cc1	none
Cc1cc2nc(-c3cccc(Br)c3)c(CC3CCCCC3)n2c(C)c1Br	none (no result: HIF act, Yeast superoxide, AHR act)
O=C(NC1=N[C@@]2(C=C3CCCCC3n3c(=O)n(-c4ccccc4)c(=O)n32)[C@H](Cc2ccccc2)N1Cc1ccccc1)c1ccccc1 (some centres not stated)	none (no result: HIF act, Yeast superoxide, AHR act)
CCN(CC)C(=O)CSc1nc2c(c(-c3cccnc3)c1C#N)CCCC2	AHR act 67.2
CCN(CC(=O)Nc1ccccc1C(F)(F)F)C(=O)C1CSC2(C)CCC(=O)N12 (configuration not stated)	none
COc1ccc(Cl)cc1N(CC(=O)Nc1ccc2c(c1)OCO2)S(C)(=O)=O	AHR act 75.7
COc1ccc(CN2C(=O)[C@]3(NCCc4c3[nH]c3ccc(OC)cc43)c3cc(Br)ccc32)cc1	none (no result: HIF act, Yeast superoxide, AHR act)
CN(C)c1cccc(-c2ccnc(N3CCC(C(N)=O)CC3)n2)c1	none (no result: HIF act, Yeast superoxide, AHR act)
O=C(CSc1n[nH]c(-c2ccco2)n1)Nc1sc2c(c1C(=O)Nc1ccccc1)CCCC2	AHR act 48
COc1cc(OC)cc(OCC(O)Cn2ccnc2)c1 (configuration not stated)	AHR act 53
Cc1cc(S(=O)(=O)ON2C(=O)c3ccccc3C2=O)ccc1F	HIF act 37.1
COc1ccc(-c2ccc3c(N)c(C(=O)c4cccc(OC)c4)sc3n2)cc1	AHR act 77
COc1ccc(CN(C)CC(=O)Nc2ccc(N3CCOCC3)cc2)cc1OC	none
CCN1N=C(c2ccccc2)Cn2c1nc1ccccc12	AHR act 67
O=C(NC(=S)Nc1nc2ccccc2s1)c1cccs1	AHR act 72.1
C(=N\Nc1nc2ccccc2s1)/c1ccc2c(c1)OCO2	AHR act 111.8
CCOC(=O)C1=NOC(C(C)=O)(C(=O)Nc2cc(C)cc(C)c2)C1 (configuration not stated)	none (no result: HIF act, Yeast superoxide, AHR act)
Cc1nc(N/N=C\c2ccc3c(c2)OCO3)sc1C	AHR act 74.8
